Data: PubChem BioAssay (NCI)
Compounds without any hit were thinned out: in the full panel of roughly 79,000, 15% have a hit. A number with no mark means an inactive call. The source made the active and inactive calls. Cut-off read from the data, not from the text of the source: active = growth inhibition above about 70%; inactive = the rest.

How the values were obtained:
[1] = NCI Yeast Anticancer Drug Screen. Data for the rad50 strain (AID 155);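 note: 0% = growth of vehicle-only cultures of the same strain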; conditions: S. cerevisiae rad50 strain growth inhibition; at 50.0 µM; hits give high values
Method in brief: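 Yeast carrying a defined DNA repair defect were exposed to test compounds, and growth was compared with vehicle-treated controls to give percent inhibition.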

[2] = NCI Yeast Anticancer Drug Screen. Data for the mec2-1 strain (AID 157); conditions: S. cerevisiae mec2-1 strain, at 50.0 µM, hits give high values
Method in brief: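 Strain: mec2-1 (DNA repair/cell cycle alteration). Compound exposure, then growth measured; inhibition expressed relative to vehicle.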

[3] = NCI Yeast Anticancer Drug Screen. Data for the sgs1 mgt1 strain (AID 161);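 note: 0% = growth of cultures given vehicle only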; conditions: S. cerevisiae sgs1 mgt1 strain, at 50.0 µM, hits give high values
Method in brief: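 Read-out: growth inhibition vs vehicle controls. Cells: mutant yeast strain deficient in DNA damage repair.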

[4] = NCI Yeast Anticancer Drug Screen. Data for the cln2 rad14 strain (AID 165);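 note: 0% = growth equal to vehicle treated cultures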; conditions: S. cerevisiae cln2 rad14 strain, at 50.0 µM, hits give high values
Method in brief: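 Compounds are applied to the cln2 rad14 yeast strain, and growth is then compared with that of vehicle-treated cultures to give inhibition.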

[5] = NCI Yeast Anticancer Drug Screen. Data for the bub3 strain (AID 167); conditions: S. cerevisiae bub3 mutant strain, at 50.0 µM, hits give high values
Method in brief: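 Compounds were applied to a genetically altered yeast strain carrying a cell-cycle control defect. Growth inhibition was scored against vehicle-treated controls.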

[6] = NCI Yeast Anticancer Drug Screen. Data for the mlh1 rad18 strain (AID 175); conditions: S. cerevisiae mlh1 rad18 strain growth inhibition; at 50.0 µM; hits give high values
Method in brief: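 Read-out is yeast growth inhibition, calculated against vehicle-only controls. The compound was applied to a strain engineered with DNA damage repair alterations.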

SMILES | growth inhibition [1] | growth inhibition [2] | growth inhibition [3] | growth inhibition [4] | growth inhibition [5] | growth inhibition [6]
CC(=O)NNC(=S)N/C=C(\C#N)c1nc2ccccc2s1 | 22.2% | 12.2% | -17.2% | 18.4% | -10.7% | 12.1%
Cc1[nH]c(=O)c2ccccc2c1O | 10.6% | -8.15% | -3.7% | 6.35% | -17.2% | -1.35%
C=Cc1ccccc1NC(C(=O)O)c1ccccc1 (configuration not stated) | 18.8% | -5.05% | -0.8% | 18.6% | 7.2% | 1.35%
CC(C)CC1=C(C(=O)c2ccoc2)CC(C)C1 (configuration not stated) | 6.55% | -7.6% | -18.9% | 12.1% | 25.9% | -7.1%
COc1ccccc1/C=C(\C)C(=O)O | 10.8% | -15.3% | -6.2% | 0.05% | -11.3% | -16.1%
Cc1ccc(NC(=O)CCc2nnc3s/c(=C\c4cccc([N+](=O)[O-])c4)c(=O)n23)cc1 | -31.4% | -8.45% | -10.6% | 14% | 10.7% | 3.3%
C=CCC1(CO)CCCCC1O (configuration not stated) | 1.6% | 1.5% | 16.4% | -73.4% | 10.3% | 3.2%
COCCCN(Cc1cc(OC)c(OC)c(OC)c1)C(=S)Nc1cccc(SC)c1 | 13.8% | -19.4% | 40.5% | 25.6% | 51.2% | 16.6%
O=[N+]([O-])c1ccc(N=CNc2ccc([N+](=O)[O-])cc2)cc1 | -15.9% | -13.1% | -1.5% | -12% | 17.1% | -6.65%
O=C(O)CC12C3C4C5C3C1C5C42 (configuration not stated) | 24.1% | 17.1% | 15.2% | 8.5% | 47.9% | 26.6%
O=C(O)c1ccc([N+](=O)[O-])c(P(=O)(O)O)c1 | -5.95% | -7% | -12.2% | -42.8% | -29.6% | -3.5%
CC1=NN(C)C(=O)C1 | 1.45% | 3.3% | 1.9% | -0.4% | -3.05% | 9.25%
CC(=O)CC(C)(C)NC(=S)NCCO | 1.2% | -26.5% | 2% | -29.4% | -8.85% | -13.4%
CCC(CC)=NNS(=O)(=O)c1cccc2ccccc12 | 10.7% | -12.4% | -11.7% | -15.7% | -17.9% | -0.1%
N#Cc1c(N)nc2c3c1NC(=O)C(C(N)=O)C3c1ccccc1O2 (configuration not stated) | 6.1% | -3.15% | 5.95% | 2% | -2.6% | -22.4%
CCCCOC(OCCCC)C(OCCCC)OCCCC | 18.9% | 8.2% | 19.8% | -0.4% | 16.4% | 38%
NC(=S)N/N=C\c1ncccc1OCc1cccc(N)c1 | 32.3% | 46.9% | 42% | 5.6% | 37.4% | 29.2%
O/N=C1/CCCCCC1NO (configuration not stated) | -23.8% | -24.1% | -22.7% | 15.4% | -18.1% | -13.1%
COC/C=C(\C)CC/C=C(\C)CCC=C(C)C | -8.2% | 0.95% | -1.2% | 22.6% | -27.3% | 2.95%
COc1c2occc2c(S(=O)(=O)O)c2ccc(=O)oc12 | -12.5% | 4.05% | 6.45% | 3.75% | -40.6% | 2.7%
O=C(O)c1ccccc1C(=O)NCc1ccc(Cl)cc1Cl | -3.75% | 22.6% | 21.4% | -7.3% | 19.9% | 38.8%

SMILES | growth inhibition [1] | growth inhibition [2] | growth inhibition [3] | growth inhibition [4] | growth inhibition [5] | growth inhibition [6]
CC(=C/c1ccccc1)/C=C1/NC(=S)N(CN2CCCCCC2)C1=O | 5.15% | -22.1% | 19.9% | -10.2% | -9.75% | -14.8%
CON(C)c1nc(N)c(C#N)c(C#N)c1C#N | 4.35% | -23.7% | 3.3% | 13.4% | 15% | 7.45%
CCCCC(NC(=O)OCc1ccccc1)C(=O)NC(Cc1c[nH]c2ccccc12)C(=O)O (configuration not stated) | 37.6% | 3.9% | 14.7% | 17.8% | 0.4% | 9.25%
O=C(O)c1ccc([C@@H]2C(=O)N(O)[C@@H]3C=CC[C@@H]32)cc1 | -8.4% | -12.8% | -7.45% | 19.7% | -14.7% | 8.25%
O=[N+]([O-])c1ccc(Sc2c3ccccc3nc3ccccc23)cn1 | 21.1% | 27.4% | -12.5% | 7.65% | -14.8% | -18.4%
CC(=O)N(C(C)=O)c1ccc2c(c1)Cc1ccccc1-2 | 14.9% | -12.9% | 17.4% | 3.85% | 35.3% | 15.1%
CCCCCC[C@@H](O)C/C=C\CCCCCCCC(=O)OCC(C)O (some centres not stated) | 22.1% | -2.35% | 8.9% | -30.6% | -2.85% | -20.4%
Cc1cc(C)cc(Cc2ccc3ccccc3c2)c1 | 2.9% | -3.65% | -1.15% | -12.3% | 9.45% | 8.45%
NS(=O)(=O)c1ccccc1 | 25.2% | 18.9% | 7.95% | -28.4% | 12.4% | 15.4%
O=C(O)/C=C\C(=O)Nc1ccc(C(=O)NCC(=O)O)cc1 | -22.9% | -4.8% | -0.85% | -20.8% | -11.8% | -7.05%
CC(=O)/C=C\C1CC2C=CC1C2 (configuration not stated) | -11.6% | -10.2% | 3.65% | 17.1% | -20.4% | 31.6%
CCCN(CCCC(NC(C)=O)C(=O)NCc1ccccc1)C(=O)N(C)N=O (configuration not stated) | -21.1% | -24.8% | -4.25% | 19.9% | -14.8% | -11.9%
CC1(C)OCC(C(O)C2OC(C)(C)OC2/C=N\O)O1 (configuration not stated) | -3.9% | -18% | -0.2% | -0.5% | -1.45% | -17%
CN(C)c1ccc2c(c1)Cc1cc(N3C(=O)C=CC3=O)ccc1-2 | 97.3% (active) | 98% (active) | 98.9% (active) | 97.6% (active) | 98.2% (active) | 98.5% (active)
O=C(Cl)C1CC=C2c3ccccc3CCC2C1C(=O)Cl (configuration not stated) | 0.85% | 19.1% | 8.1% | -3.05% | 15.1% | -5.5%
CCC(=O)OCC(OC(=O)CC)c1ccccc1 (configuration not stated) | 3.75% | -22.6% | -16.1% | 2.05% | 3.75% | 8.2%
CCCCCCCCCCCC[N+](C)(C)Cc1cc(=O)c(O)co1 | 71.7% (active) | 43.6% | 74.1% (active) | 78.8% (active) | 65% | 27.2%
O=C(OCCCl)OCCCl | 41.5% | 18.9% | 22.4% | -21.9% | -5.3% | 25%
FC(F)(F)c1nn2c(c(-c3ccccc3)c(-c3ccccc3)c3ccccc32)c1C(F)(F)F | 32.9% | 11.2% | 28.9% | 25.6% | -4.4% | 31.8%
C=CCOC(=O)c1ccco1 | 5.6% | -6.3% | 2.35% | -1.4% | 0.45% | 2.05%
CN(C(=O)Cl)c1ccccc1 | 9.1% | -9.35% | 7.8% | 8.6% | 16.8% | 16.8%
